# Key:
# Assay in all cases: DAPPL (digital affinity profiling via proximity ligation, sequencing); 10 mM Tris-HCl pH 7.5, 50 mM NaCl, 1 mM DTT, 4% glycerol, room temperature, 30 min; GST-TFs on glutathione beads, 16-mer random dsDNA library, 0.1% formaldehyde crosslink after washing; high values mean tight binding
# [1] = target: T1, FEV (Homo sapiens, UniProt Q99581 1-238); settings: protein: recombinant; tags: N-terminal GST; dsDNA, one strand shown
# T1 sequence: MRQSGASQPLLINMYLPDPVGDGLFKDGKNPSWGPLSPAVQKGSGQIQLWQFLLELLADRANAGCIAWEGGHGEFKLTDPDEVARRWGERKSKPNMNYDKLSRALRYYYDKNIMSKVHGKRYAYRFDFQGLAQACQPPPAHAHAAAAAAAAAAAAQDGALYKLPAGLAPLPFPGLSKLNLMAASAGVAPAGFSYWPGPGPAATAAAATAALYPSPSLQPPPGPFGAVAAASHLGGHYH
# In short: (§1)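 Each value of binding signal is a hexamer's read frequency for a factor divided by the same hexamer's frequency in the tag-only sample. Barcoded, bead-captured GST fusions of human transcription factors made in yeast were pooled with that sample and incubated with 200 nmole of a random double-stranded 16-mer DNA library in Tris/NaCl/DTT/glycerol buffer at room temperature for 30 min. Washing, 0.1% formaldehyde crosslinking, proximity ligation, PCR and Illumina NextSeq500 sequencing followed.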
# [2] = target: ETV5 (Homo sapiens, UniProt P41161 1-510); settings: protein: recombinant; tags: N-terminal GST; dsDNA, one strand shown
# In short: as §1
# [3] = target: HSF1 (Homo sapiens, UniProt Q00613 1-529); settings: protein: recombinant; tags: N-terminal GST; chain copies: 3; dsDNA, one strand shown
# In short: as §1
# [4] = target: T2, SPIC (Homo sapiens, UniProt Q8N5J4 1-248); settings: protein: recombinant; tags: N-terminal GST; dsDNA, one strand shown
# T2 sequence: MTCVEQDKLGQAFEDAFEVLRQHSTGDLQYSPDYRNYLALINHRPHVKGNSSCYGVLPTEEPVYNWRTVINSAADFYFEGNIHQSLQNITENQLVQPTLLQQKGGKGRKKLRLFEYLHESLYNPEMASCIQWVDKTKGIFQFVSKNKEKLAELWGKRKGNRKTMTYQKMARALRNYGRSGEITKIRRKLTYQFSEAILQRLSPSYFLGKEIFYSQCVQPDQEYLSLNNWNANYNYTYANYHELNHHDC
# In short: as §1
# [5] = target: ELF4 (Homo sapiens, UniProt Q99607 1-663); settings: protein: recombinant; tags: N-terminal GST; dsDNA, one strand shown
# In short: as §1
# [6] = target: T3, ELK4 (Homo sapiens, UniProt P28324-2 1-405); settings: protein: recombinant; tags: N-terminal GST; dsDNA, one strand shown
# T3 sequence: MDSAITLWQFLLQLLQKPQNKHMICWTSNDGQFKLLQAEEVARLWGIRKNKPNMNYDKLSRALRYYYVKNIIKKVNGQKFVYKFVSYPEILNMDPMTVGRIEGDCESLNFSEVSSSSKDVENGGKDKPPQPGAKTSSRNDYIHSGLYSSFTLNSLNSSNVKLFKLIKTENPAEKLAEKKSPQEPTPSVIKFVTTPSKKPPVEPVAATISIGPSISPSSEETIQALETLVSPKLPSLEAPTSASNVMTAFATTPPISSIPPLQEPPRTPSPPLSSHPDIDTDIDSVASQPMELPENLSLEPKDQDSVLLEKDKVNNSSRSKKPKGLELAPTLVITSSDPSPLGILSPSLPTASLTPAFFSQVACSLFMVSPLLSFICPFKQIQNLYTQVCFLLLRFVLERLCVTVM
# In short: as §1
# [7] = target: T4, ETV2 (Homo sapiens, UniProt O00321 1-342); settings: protein: recombinant; tags: N-terminal GST; dsDNA, one strand shown
# T4 sequence: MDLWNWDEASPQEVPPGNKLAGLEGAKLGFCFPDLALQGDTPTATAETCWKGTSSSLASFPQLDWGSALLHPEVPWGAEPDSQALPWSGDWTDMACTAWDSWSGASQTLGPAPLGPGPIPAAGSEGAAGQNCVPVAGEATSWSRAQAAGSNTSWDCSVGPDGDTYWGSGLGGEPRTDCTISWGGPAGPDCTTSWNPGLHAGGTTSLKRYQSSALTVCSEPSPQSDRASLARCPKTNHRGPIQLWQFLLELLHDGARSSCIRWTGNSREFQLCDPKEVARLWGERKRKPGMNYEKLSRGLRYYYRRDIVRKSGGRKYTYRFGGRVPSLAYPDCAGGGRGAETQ
# In short: as §1
# [8] = target: T5, ELF3 (Homo sapiens, UniProt P78545 1-371); settings: protein: recombinant; tags: N-terminal GST; dsDNA, one strand shown
# T5 sequence: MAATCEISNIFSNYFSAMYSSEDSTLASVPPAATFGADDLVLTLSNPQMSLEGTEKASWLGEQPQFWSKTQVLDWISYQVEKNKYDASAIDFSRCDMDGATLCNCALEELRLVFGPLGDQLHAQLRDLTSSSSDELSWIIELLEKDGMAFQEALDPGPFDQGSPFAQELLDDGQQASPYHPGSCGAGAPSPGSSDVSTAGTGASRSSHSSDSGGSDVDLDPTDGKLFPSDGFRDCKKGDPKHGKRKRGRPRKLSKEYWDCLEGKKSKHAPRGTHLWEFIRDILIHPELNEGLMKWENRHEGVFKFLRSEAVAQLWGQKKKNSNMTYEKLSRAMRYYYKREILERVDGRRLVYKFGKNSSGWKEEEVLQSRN
# In short: as §1
# [9] = target: CRX (Homo sapiens, UniProt O43186 1-299); settings: protein: recombinant; tags: N-terminal GST; dsDNA, one strand shown
# In short: as §1
# [10] = target: ETV1 (Homo sapiens, UniProt P50549 1-477); settings: protein: recombinant; tags: N-terminal GST; dsDNA, one strand shown
# In short: as §1
# [11] = target: T6, ERF (Homo sapiens, UniProt P50548 1-548); settings: protein: recombinant; tags: N-terminal GST; dsDNA, one strand shown
# T6 sequence: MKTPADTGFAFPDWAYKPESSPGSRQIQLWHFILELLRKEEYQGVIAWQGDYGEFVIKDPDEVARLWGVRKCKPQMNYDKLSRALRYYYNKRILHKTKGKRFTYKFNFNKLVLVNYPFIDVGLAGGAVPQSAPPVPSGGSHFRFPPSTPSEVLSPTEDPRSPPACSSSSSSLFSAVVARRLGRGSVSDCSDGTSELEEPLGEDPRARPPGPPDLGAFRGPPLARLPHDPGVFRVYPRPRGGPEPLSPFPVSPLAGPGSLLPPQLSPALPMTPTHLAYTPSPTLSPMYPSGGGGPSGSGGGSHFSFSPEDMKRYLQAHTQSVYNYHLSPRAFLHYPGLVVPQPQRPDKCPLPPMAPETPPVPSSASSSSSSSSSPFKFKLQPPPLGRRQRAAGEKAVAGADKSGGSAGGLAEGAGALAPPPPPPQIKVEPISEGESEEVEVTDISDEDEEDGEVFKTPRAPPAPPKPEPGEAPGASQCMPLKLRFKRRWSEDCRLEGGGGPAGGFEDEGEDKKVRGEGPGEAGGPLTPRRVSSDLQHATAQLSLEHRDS
# In short: as §1
# [12] = target: T7, ETV3L (Homo sapiens, UniProt Q6ZN32 1-361); settings: protein: recombinant; tags: N-terminal GST; dsDNA, one strand shown
# T7 sequence: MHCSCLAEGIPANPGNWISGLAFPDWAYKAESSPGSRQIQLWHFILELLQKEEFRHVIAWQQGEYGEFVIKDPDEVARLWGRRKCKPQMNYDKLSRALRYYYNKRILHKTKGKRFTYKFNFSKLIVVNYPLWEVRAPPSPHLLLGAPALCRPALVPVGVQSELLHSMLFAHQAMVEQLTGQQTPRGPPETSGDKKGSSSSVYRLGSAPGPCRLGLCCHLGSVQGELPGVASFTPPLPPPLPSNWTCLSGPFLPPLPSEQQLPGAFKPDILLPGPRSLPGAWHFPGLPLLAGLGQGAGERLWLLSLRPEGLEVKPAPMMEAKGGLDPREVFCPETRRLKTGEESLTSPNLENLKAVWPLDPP
# In short: as §1
# [13] = target: T8, ETS2 (Homo sapiens, UniProt P15036 1-469); settings: protein: recombinant; tags: N-terminal GST; dsDNA, one strand shown
# T8 sequence: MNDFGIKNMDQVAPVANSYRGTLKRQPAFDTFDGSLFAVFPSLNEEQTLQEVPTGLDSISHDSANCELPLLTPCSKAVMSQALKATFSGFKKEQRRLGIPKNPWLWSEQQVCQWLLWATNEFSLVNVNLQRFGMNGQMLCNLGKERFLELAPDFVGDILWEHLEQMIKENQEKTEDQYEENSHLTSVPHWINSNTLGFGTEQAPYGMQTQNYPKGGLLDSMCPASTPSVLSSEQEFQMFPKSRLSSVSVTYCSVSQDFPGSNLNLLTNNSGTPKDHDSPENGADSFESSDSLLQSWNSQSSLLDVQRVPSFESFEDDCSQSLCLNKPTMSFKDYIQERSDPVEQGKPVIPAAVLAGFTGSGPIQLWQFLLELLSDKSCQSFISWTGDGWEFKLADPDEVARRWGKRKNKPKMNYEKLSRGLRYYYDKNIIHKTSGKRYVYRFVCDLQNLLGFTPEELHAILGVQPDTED
# In short: as §1
# [14] = target: T9, SPDEF (Homo sapiens, UniProt O95238 1-335); settings: protein: recombinant; tags: N-terminal GST; dsDNA, one strand shown
# T9 sequence: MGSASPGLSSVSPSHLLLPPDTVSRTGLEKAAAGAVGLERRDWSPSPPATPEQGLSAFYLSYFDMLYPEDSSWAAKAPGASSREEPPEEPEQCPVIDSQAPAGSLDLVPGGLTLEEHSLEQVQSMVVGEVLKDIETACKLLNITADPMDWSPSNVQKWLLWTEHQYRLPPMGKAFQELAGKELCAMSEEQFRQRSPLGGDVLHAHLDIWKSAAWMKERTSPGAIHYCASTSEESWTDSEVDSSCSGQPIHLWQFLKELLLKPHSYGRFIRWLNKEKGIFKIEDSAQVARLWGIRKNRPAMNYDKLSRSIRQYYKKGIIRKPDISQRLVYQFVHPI
# In short: as §1
# [15] = target: T10, ETV7 (Homo sapiens, UniProt Q9Y603 1-341); settings: protein: recombinant; tags: N-terminal GST; dsDNA, one strand shown
# T10 sequence: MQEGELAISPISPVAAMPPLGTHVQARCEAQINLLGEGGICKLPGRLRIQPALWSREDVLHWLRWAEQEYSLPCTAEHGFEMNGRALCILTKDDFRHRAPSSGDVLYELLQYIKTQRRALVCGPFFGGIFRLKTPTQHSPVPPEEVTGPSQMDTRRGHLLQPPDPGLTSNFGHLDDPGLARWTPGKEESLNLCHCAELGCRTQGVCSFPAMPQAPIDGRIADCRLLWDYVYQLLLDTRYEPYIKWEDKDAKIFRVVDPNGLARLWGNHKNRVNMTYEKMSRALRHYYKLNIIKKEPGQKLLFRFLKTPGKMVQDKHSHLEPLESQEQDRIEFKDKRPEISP
# In short: as §1
# [16] = target: T11, ELF5 (Homo sapiens, UniProt Q9UKW6-2 1-255); settings: protein: recombinant; tags: N-terminal GST; dsDNA, one strand shown
# T11 sequence: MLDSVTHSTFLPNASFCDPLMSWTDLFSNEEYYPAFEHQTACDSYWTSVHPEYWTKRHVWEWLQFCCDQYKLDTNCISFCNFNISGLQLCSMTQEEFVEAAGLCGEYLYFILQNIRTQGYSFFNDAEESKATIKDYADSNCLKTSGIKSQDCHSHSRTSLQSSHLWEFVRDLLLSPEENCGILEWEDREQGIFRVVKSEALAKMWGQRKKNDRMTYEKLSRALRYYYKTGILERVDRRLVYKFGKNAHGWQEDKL
# In short: as §1
# [17] = target: T12, ETV3 (Homo sapiens, UniProt P41162-2 1-143); settings: protein: recombinant; tags: N-terminal GST; dsDNA, one strand shown
# T12 sequence: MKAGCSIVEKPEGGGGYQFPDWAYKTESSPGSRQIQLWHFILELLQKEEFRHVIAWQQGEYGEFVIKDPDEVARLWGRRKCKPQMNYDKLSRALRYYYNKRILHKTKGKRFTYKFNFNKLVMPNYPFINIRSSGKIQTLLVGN
# In short: as §1
# [18] = target: ETV6 (Homo sapiens, UniProt P41212 1-452); settings: protein: recombinant; tags: N-terminal GST; dsDNA, one strand shown
# In short: as §1
# ELF4, sequence (Q99607 whole entry): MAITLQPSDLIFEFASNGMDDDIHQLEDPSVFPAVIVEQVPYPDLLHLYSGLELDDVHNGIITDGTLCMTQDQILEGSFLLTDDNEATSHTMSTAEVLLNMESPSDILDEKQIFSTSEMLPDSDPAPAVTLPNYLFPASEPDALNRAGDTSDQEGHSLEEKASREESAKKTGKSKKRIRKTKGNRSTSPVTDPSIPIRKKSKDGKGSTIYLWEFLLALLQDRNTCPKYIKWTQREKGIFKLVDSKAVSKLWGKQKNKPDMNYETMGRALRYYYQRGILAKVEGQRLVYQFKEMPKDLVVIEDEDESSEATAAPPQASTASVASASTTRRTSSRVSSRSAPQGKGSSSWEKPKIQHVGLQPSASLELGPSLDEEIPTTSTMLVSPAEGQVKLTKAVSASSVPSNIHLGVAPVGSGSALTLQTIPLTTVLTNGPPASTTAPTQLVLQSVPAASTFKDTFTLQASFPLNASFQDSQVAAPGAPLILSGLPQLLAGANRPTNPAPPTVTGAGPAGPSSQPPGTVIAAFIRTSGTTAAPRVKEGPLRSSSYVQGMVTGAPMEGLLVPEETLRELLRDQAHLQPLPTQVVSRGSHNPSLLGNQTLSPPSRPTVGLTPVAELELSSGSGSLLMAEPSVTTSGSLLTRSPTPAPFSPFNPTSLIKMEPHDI
# HSF1, sequence (Q00613 whole entry): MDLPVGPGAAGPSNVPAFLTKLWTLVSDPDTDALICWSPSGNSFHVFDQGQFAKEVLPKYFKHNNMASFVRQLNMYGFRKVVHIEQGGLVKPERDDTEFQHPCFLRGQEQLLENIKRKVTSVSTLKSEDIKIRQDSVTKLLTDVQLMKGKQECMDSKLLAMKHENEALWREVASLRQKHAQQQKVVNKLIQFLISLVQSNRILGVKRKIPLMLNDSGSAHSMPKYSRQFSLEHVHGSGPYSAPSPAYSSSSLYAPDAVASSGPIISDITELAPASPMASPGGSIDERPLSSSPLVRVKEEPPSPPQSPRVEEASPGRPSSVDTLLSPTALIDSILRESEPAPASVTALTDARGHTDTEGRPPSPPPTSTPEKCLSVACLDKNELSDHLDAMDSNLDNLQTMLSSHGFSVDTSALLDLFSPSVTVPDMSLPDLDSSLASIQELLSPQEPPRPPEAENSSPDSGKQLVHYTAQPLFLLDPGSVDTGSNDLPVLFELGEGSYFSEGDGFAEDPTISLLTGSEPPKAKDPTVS
# ETV6, sequence (P41212 whole entry): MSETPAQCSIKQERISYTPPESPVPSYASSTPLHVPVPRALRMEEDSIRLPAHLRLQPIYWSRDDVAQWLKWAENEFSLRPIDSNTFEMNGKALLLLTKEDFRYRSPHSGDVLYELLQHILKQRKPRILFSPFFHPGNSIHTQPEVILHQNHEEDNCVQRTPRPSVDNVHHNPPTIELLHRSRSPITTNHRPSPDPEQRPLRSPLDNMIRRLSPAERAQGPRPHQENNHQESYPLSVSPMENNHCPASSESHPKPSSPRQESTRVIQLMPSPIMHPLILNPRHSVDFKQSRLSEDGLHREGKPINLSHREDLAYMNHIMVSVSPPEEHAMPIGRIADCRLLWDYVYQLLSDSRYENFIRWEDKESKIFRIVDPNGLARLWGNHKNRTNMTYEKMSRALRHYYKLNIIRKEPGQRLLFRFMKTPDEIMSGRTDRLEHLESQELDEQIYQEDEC
# CRX, sequence (O43186 whole entry): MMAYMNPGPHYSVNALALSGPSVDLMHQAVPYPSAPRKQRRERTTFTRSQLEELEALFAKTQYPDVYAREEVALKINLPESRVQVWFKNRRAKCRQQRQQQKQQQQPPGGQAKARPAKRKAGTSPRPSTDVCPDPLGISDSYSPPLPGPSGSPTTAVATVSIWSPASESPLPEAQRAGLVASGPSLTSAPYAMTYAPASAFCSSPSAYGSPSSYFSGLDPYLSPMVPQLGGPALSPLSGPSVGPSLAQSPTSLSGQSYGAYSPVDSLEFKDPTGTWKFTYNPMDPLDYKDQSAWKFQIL
# ETV5, sequence (P41161 whole entry): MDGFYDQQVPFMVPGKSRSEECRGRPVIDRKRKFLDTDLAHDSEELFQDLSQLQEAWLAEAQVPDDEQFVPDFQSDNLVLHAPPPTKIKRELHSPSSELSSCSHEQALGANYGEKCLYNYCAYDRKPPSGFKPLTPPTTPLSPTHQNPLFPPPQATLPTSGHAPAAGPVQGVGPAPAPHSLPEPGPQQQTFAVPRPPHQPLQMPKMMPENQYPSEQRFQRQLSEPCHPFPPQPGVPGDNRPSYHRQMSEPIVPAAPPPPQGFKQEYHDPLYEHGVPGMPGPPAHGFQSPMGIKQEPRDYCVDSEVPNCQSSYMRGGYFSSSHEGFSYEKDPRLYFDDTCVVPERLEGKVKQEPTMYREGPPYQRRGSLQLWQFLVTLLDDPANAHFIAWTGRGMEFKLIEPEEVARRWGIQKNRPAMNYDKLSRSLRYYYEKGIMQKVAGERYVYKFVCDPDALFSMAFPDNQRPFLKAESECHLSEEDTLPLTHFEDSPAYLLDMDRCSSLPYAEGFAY
# ETV1, sequence (P50549 whole entry): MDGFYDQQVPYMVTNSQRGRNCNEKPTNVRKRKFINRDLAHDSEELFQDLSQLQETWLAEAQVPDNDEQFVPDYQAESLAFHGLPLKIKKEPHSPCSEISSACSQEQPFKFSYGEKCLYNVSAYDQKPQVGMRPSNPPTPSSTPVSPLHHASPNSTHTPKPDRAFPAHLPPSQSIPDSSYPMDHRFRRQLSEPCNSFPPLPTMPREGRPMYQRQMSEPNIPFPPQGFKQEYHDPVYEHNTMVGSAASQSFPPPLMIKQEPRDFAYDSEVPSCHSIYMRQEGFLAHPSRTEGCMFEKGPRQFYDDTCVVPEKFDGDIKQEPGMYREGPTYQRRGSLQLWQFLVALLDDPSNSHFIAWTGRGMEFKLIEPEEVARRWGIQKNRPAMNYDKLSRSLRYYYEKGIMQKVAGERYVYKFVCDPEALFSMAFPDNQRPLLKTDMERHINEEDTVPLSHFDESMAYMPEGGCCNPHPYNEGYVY
sequence,measurement,setting,value
CTCGTT,binding signal,[1],"1.22 fold enrichment (6-mer frequency, TF over GST control)"
same,binding signal,[2],"1.29 fold enrichment (6-mer frequency, TF over GST control)"
same,binding signal,[3],"1.24 fold enrichment (6-mer frequency, TF over GST control)"
same,binding signal,[4],"1.37 fold enrichment (6-mer frequency, TF over GST control)"
same,binding signal,[5],"1.28 fold enrichment (6-mer frequency, TF over GST control)"
same,binding signal,[6],"1.4 fold enrichment (6-mer frequency, TF over GST control)"
same,binding signal,[7],"1.36 fold enrichment (6-mer frequency, TF over GST control)"
same,binding signal,[8],"1.46 fold enrichment (6-mer frequency, TF over GST control)"
same,binding signal,[9],"1.1 fold enrichment (6-mer frequency, TF over GST control)"
same,binding signal,[10],"1.22 fold enrichment (6-mer frequency, TF over GST control)"
same,binding signal,[11],"1.4 fold enrichment (6-mer frequency, TF over GST control)"
same,binding signal,[12],"1.43 fold enrichment (6-mer frequency, TF over GST control)"
same,binding signal,[13],"1.27 fold enrichment (6-mer frequency, TF over GST control)"
same,binding signal,[14],"1.27 fold enrichment (6-mer frequency, TF over GST control)"
same,binding signal,[15],"1.37 fold enrichment (6-mer frequency, TF over GST control)"
same,binding signal,[16],"1.44 fold enrichment (6-mer frequency, TF over GST control)"
same,binding signal,[17],"1.25 fold enrichment (6-mer frequency, TF over GST control)"
same,binding signal,[18],"1.23 fold enrichment (6-mer frequency, TF over GST control)"
